Records with an inconclusive call do not appear. Entries that show only a call come without a potency. Values without a mark were called inactive. The source made the active and inactive calls. Calls follow the shape of the dose curve; as a rule, active = well fitted inhibition curve with a large enough effect; inconclusive = small, poorly fitted or top-dose-only effect; inactive = no such curve, though single readings can be large or run the other way. *1 amine or outer side, *2 acyl side, *3 side chain or, on linkers, in order; H or OH if unused. Where a SMILES comes first, the peptide text is derived from it. Bridges are numbered along the chain shown (N, C = ends). [ ]: non-standard residue; d: D form. The star is where a group is joined. ξ: configuration not given here. X10 = NC1=NCCC(C(N[*:1])C(=O)[*:2])N1; ΔAla(3-NHCONH2) = NC(=O)NC=C(N)C(=O)O; ξβ3hOrn = NCCCC(N)CC(=O)*; Dap = NC[CH](N)C(=O)O
Experiment: qHTS assay for measurement of the activity of small molecule inhibitors on Zika virus induced Caspase-3 activity in human iPSC derived neural progenitor cells (hNPCs) (AID 1224857); also: nearly all actives have a fitted effect of over 65% in size
Details: hNPCs ZIKV-induced caspase-3/7, Caspase-Glo luminescence, 6 h; series mostly up to 45.7 µM
Procedure, shortened: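 In medium with heparin 2 ug/ml and cyclopamine 2 uM, hNPCs (350 cells/well) received compound for one hour and then Zika virus at 2 FFU/cell; caspase activity was measured by Caspase-Glo 3/7 luminescence 6 h post-infection.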
Potency is read from the fitted curve at half-maximal effect.

With `C/C=C(/C(=C/C)c1ccc(OC(C)=O)cc1)c1ccc(OC(C)=O)cc1` as the compound, how does the Potency read?
Its Potency is “inactive”.

With `CN1CC(=O)N2[C@H](c3ccc4c(c3)OCO4)c3[nH]c4ccccc4c3C[C@@H]2C1=O` as the compound, how does the Potency read?
The Potency was “inactive”.

With `O=c1[nH]c2ccccc2c(=O)n1CCCl` as the compound, how does the Potency read?
The Potency was “inactive”.

For `NCCCC(N)CC(=O)NCC1NC(=O)C(CO)NC(=O)C(N)CNC(=O)C(C2CCN=C(N)N2)NC(=O)C(=CNC(N)=O)NC1=O` (stereo not drawn) (H-[Dap]S[Dap](ξβ3hOrn)[ΔAla(3-NHCONH2)][X10]; lactam 1-C; configuration not given here), which activity change, negative = inhibition is on record?
The activity change, negative = inhibition was 2.09% [at 0.568 µM].

Which Potency does the source give for `O=C(O)C1CCC1` here?
Its Potency is “inactive”.

For `C/C(=N\O)[C@@H](C)NCC(C)(C)CN[C@H](C)/C(C)=N/O`, which Potency is on record?
The Potency was “inactive”.

For `O=C(C1CCCCC1)N1CC(=O)N2CCCc3ccccc3C2C1` (configuration not stated), which Potency is on record?
The Potency was “inactive”.

For `CNC(=O)c1cnn(-c2nc(N)c3ncn([C@@H]4O[C@H](CO)[C@@H](O)[C@H]4O)c3n2)c1`, which Potency is on record?
Its Potency is “inactive”.

Which Potency does the source give for `O=C(CCCl)NCc1ccccc1` here?
The Potency was “inactive”.

With `CCCCCOc1ccccc1/C(=C\SC)n1ccnc1` as the compound, how does the Potency read?
Its Potency is “inactive”.

Which Potency does the source give for `O=[N+]([O-])c1cncn1CCN1CCOCC1` here?
Its Potency is “inactive”.

Which Potency does the source give for `O=C(OCCN1CCOCC1)c1cccnc1Nc1cccc(C(F)(F)F)c1` here?
Its Potency is “inactive”.

Which Potency does the source give for `CCCc1ncc(C(=O)O)s1` here?
Its Potency is “inactive”.

With `Nc1cc(C(F)(F)F)ccc1S` as the compound, how does the Potency read?
The Potency was 14.1 µM (active).

Which Potency does the source give for `CCS(=O)(=O)c1ccc(OC)c(C(=O)OC)c1` here?
Its Potency is “inactive”.

For `O=C(CS(=O)Cc1ccco1)NC/C=C\COc1cc(CN2CCCCC2)ccn1` (configuration not stated), which Potency is on record?
The Potency was “inactive”.

Which Potency does the source give for `CC(C)Cc1ccc(C(C)C(=O)OCc2ccccn2)cc1` (configuration not stated) here?
The Potency was “inactive”.

Source: PubChem BioAssay (NCATS)
